High-throughput results: PubChem BioAssay, National Center for Advancing Translational Sciences (NCATS)
This is a sample that favours compounds with a hit; in the whole collection about 7.3% have one here.
FMDV antiviral = High Throughput Screening for Foot and Mouth Disease Virus Antivirals | Potency, µM (doses to about 57.9 µM), for the others: at the top dose activity change, negative = inhibition, usual class: inhibitors | 410,000 compounds, 1.2% hits | FMDV antiviral cell-based qHTS; calls by dose curve; tested in HEK293T cells; further: read-out not given here; potency means the concentration at half of the fitted maximal effect; nearly all actives have a fitted effect of over 45% in size
HCV inh = qHTS Assay for Inhibitors of Hepatitis C Virus (HCV); Huh7.5.1 HCVcc-Cre infection, luciferase reporter, 44 h; Potency, µM (series often up to 41.8 µM), without a hit: at the highest dose activity change, negative = inhibition, hits mostly inhibitors; 340,000 compounds, 3.4% hits; AID 651820, 2012; further: potency means the concentration at half of the fitted maximal effect
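Reporter virus HCVcc-Cre (~0.5 moi) infects cells exposed to compound; seeding density 1,000 cells/well with 4 h settling beforehand. Luminescence, 15 sec read, taken 44 h post-infection following a 15 min RT substrate incubation.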
AmpC inh no detg = qHTS Inhibitors of AmpC Beta-Lactamase (assay without detergent). P00811. AmpC nitrocefin hydrolysis, absorbance 480 nm, 0.0001% Triton. Potency, µM (titrated, usually from 57.1 µM), without a hit: top-dose activity change, negative = inhibition, usual class: inhibitors. 330,000 compounds, 0.52% hits. AID 485341, 2010;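 further: potency means the concentration at half of the fitted maximal effect; plate controls were no compound for no effect and no enzyme for full effect; nearly all actives have a fitted effect of over 20% in size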
Target sequence (P00811 whole entry, looked up): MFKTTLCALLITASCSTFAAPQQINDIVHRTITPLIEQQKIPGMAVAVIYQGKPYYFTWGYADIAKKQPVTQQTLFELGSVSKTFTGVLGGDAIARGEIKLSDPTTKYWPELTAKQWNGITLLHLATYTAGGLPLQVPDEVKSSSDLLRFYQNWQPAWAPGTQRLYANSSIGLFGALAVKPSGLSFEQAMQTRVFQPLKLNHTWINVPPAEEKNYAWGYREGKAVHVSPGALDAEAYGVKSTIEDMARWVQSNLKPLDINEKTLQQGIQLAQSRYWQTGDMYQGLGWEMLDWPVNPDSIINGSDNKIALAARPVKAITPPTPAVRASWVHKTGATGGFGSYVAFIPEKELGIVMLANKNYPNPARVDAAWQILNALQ
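20 mM phosphate pH 7.0 + 0.01% (detergent screen) or 0.0001% Triton X-100; 5.3 nM AmpC reagent; cpd preinc 15 min RT; nitrocefin (800 uM stock) to start; A480 q20 s × 4 min; Activity was normalised to no-enzyme and no-compound control wells.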
HCMV inh = qHTS Assay for inhibitors of the human cytomegalovirus (HCMV) | 410,000 compounds, 4.5% hits | activity change, negative = inhibition, % at 57.5 µM | HFF cells, HCMV-luciferase reporter, 72 h; hits give low values; in the data active means activity change below about -60%; inconclusive means no clear call, values can overlap the other calls; inactive means above about -39%
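Luciferase read-out from HCMV-luciferase-infected HFFs (MOI 1 PFU/cell) 72 h post infection at 37C; compounds added after 16 h cell attachment; activity normalized between buffer-only basal and Salinomycin (10uM) inhibitor controls.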
AmpC detergent = qHTS Inhibitors of AmpC Beta-Lactamase (assay with detergent) | P00811 | AmpC hydrolysis of nitrocefin, absorbance 480 nm, 0.01% Triton | Potency, µM (highest dose often 114 µM), without a hit: at the top dose activity change, negative = inhibition, hits mostly inhibitors | 370,000 compounds, 0.041% hits | AID 485294, 2010;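 further: potency means the concentration at half of the fitted maximal effect; 0% = no-compound wells and -100% = no-enzyme wells; nearly all actives have a fitted effect of over 25% in size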
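20 mM phosphate pH 7.0 + 0.01% (detergent screen) or 0.0001% Triton X-100; 5.3 nM AmpC reagent; cpd preinc 15 min RT; nitrocefin (800 uM stock) to start; A480 q20 s × 4 min; Activity was normalised to no-enzyme and no-compound control wells.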
* = called active by the depositor; ? = inconclusive; · = not tested or not shown; ! = not active in a repeat; [ ] = another dose, or the depositor's remark. Unless noted, the call rests on the fitted dose curve; in most records, active means well fitted curve in the direction sought with a large enough effect; inconclusive means small, poorly fitted or top-dose-only effect, or another doubt; inactive means no such curve, though single readings can be large; an effect the other way counts as inactive or inconclusive. Unless noted, on the % scale 0 is the no-effect control and ±100 the full control effect.

SMILES	FMDV antiviral	HCV inh	AmpC inh no detg	HCMV inh	AmpC detergent
O=C(CCOc1ccccc1)N1CCCC(Nc2ccccc2)C1 (stereo not given)	-20%	·	·	-22	·
COc1ccc(-c2c(-c3cc(OC)cc(OC)c3)n(C)c3ccc(-c4ccc(N(C)C)nc4)cc23)cc1	-7%	?	-17%	5	8%
O=C(/C=C/c1ccccc1)c1ccccc1	?	10µM*	-30%	-17	-3%
Cc1ccc(-c2nnc(Oc3cccc(C)c3)c3ccccc23)cc1	-13%	-8%	-29%	-36	0%
O=C(CSc1nc2nccnc2c(=O)n1CCc1c[nH]c2ccccc12)Nc1ccc(F)cc1	-3%	·	·	-63*	11%
Cc1ccc(-c2nc(S(=O)(=O)c3ccccc3)c(SCC(=O)NCC3CCCO3)o2)cc1 (stereo not given)	-17%	?	102%	-60*	-1%
CC(=O)Nc1sc(N/N=C/c2ccccc2)nc1-c1ccc(C)cc1	37%	?	-32%	-9	-3%
Cc1ccc(-c2nc3c(C)cccn3c2Nc2ccccc2C)s1	-13%	·	·	-65*	12%
CC/C(=N\NC(=S)Nc1ccc(OC)cc1)c1ccc(OC(F)F)cc1	-5%	-8%	-25%	19	-9%
COc1ccc(Nc2cc(O)c3ncccc3c2)cc1	·	·	-30%	·	?
CCCCOc1ccccc1NC(=O)c1scc2c1OCCO2	?	13µM*	-20%	-28	-9%
Cc1ccc(OCC(=O)N(C)CC(=O)NCc2ccco2)c(Br)c1	26%	1%	-8%	3	-17%
Cc1ccc(CNC(=O)COc2cc(O)c3c(c2)OC(C)(C)CC3=O)cc1	-7%	?	-8%	0	?
COc1ccc(Cl)cc1NC(=O)CN(C)C(=O)c1cc2c(s1)CCCC2	-29%	?	10%	-21	-8%
Cc1cccc(C(=O)Nc2ccc(O)c3c(=O)cc(-c4ccccc4Cl)oc23)c1	-22%	?	-23%	?	?
COc1ccc(N2CCN(C(=O)NCc3ccc(OC)c(Cl)c3)CC2)cc1	5%	7%	-7%	?	?
CN(C)CCNC(=O)c1cccc2nc3c(ccc4ccccc43)nc12	-24%	7.9µM*	·	-96*	·
O=C(CSc1oc(-c2ccco2)nc1S(=O)(=O)c1ccc(Cl)cc1)NCC1CCCO1 (stereo not given)	·	?	22%	-66*	-5%
COc1ccc2c3c([nH]c2c1)[C@H](CO)N(C(=O)C1CCCC1)CC31CCN(C(=O)c2ccncc2)CC1	·	·	·	-18	·
CC(Sc1nnc2c(n1)[nH]c1ccccc12)C(=O)N(C)C1CCCCC1 (stereo not given)	?	6.3µM*	-20%	-85*	-2%
CN(C)S(=O)(=O)c1cccc(NC(=O)CSc2nc3ccccc3n2-c2ccccc2)c1	-9%	?	-13%	-88*	-11%
CCc1sc(NC(=O)C(C)C)nc1-c1ccccc1	-14%	-6%	-16%	-78*	1%
COCCn1c(=O)c(CCc2ccccc2)nc2cnc(Oc3ccc(OC)cc3)nc21	2%	·	·	·	·
COc1ccc2c(c1)CCc1c(C(=O)Nc3c(C)nn(Cc4c(Cl)cccc4Cl)c3C)noc1-2	-14%	·	·	-92*	-3%
CCn1c(CSc2nc(C)cc(C)n2)nnc1SCC(=O)Nc1nc(-c2ccccc2)cs1	-28%	?	-44%	-1	?
SMILES	FMDV antiviral	HCV inh	AmpC inh no detg	HCMV inh	AmpC detergent
COc1cc2c(cc1OC)C(C)N(C(=O)c1cccc([N+](=O)[O-])c1)CC2 (stereo not given)	-22%	-28%	21%	-74*	-2%
Cc1cc(=O)n2c(C(=O)Nc3ccc(C(=O)OC(C)C)cc3)c(C(=O)Nc3ccccc3)sc2n1	-9%	-29%	98%	-67*	-15%
CCN1CCN(c2c(S(=O)(=O)c3ccc(Cl)cc3)cnc3ccccc23)CC1	-10%	·	·	?	0%
COCCCNCCOCCOc1ccc(C)cc1Br	-1%	?	21%	7	?
COc1ccc(/C=C2\CCCC3C2=NN(C(=O)COC(=O)CNC(=O)c2ccccc2)C3c2ccc(OC)cc2)cc1 (stereo not given)	-11%	0%	-12%	34	-4%
COc1cccc(CNc2nc3cc(-c4cccc(OC)c4)sc3c(=O)n2C)c1	-21%	·	·	18	·
O=C(CSc1ccccn1)Nc1nc2ccccc2s1	37%	-19%	-14%	-66*	-21%
Cc1cc(NC(=O)C2CCN(S(=O)(=O)c3c(C)noc3C)CC2)ccc1Br	?	-9%	-12%	-61*!	-1%
CC(C)CCNCC(O)CON=C1c2ccccc2-c2ccccc21 (stereo not given)	-10%	8.9µM*	54%	-72*	-7%
O=C(CN1CCCCC1)Nc1ccccc1Oc1ccccc1	-20%	-17%	1%	?	-6%
O=C(Cn1nnc2ccccc2c1=O)NC1CCCCC1	19%	11%	-9%	6	-6%
O=C(CSc1cn(CCNC(=O)c2cccs2)c2ccccc12)NCc1ccccc1	-20%	11µM*	2%	-33	-11%
O=C(O)c1ccc(N/N=C/c2ccc3nccnc3c2)cc1	7.1µM*	21%	-12%	-78*	7%
CCOC(=O)c1c(C)[nH]c(C(=O)OCC(O)=C(C#N)c2nc3ccccc3[nH]2)c1C	9%	-14%	·	17	·
Cn1cc(-c2cc3n(n2)CCC(=O)N3CCCC(=O)Nc2ccccc2Cl)c2ccccc21	-27%	·	·	-62*	16%
Cc1ccc2ccc3cccnc3c2n1	10%	?	·	-78*	·
Cc1ccc2[nH]c(-c3cccc(F)c3)cc(=O)c2c1	38%	?	-23%	-69*	-7%
Cc1cc(C)cc(NS(=O)(=O)c2ccc(N3CCCCS3(=O)=O)cc2)c1	10%	·	·	?	-2%
N=C1C=CC(=C(c2ccc(N)cc2)c2ccc(N)cc2)C=C1	-47%	6.3µM*	·	-100*	·
CC(C)c1cnc2c(c1SCC(=O)c1ccc(Cl)cc1)c(=O)n(C)c(=O)n2C	?	·	·	-24	-2%
CCCCC(=O)/C=C/n1c(=S)oc2ccccc21	?	?	-24%	-101*	-13%
